In PubChem BioAssay (Tox21):
Records with an inconclusive call do not appear. Calls of active or inactive are those of the source. Unless noted, calls follow the shape of the dose curve; as a rule, active = well fitted curve in the direction sought with a large enough effect in the repeat runs; inconclusive = weak or mixed curves; inactive = no such curve, though single readings can be large; an effect the other way counts as inactive or inconclusive.

Tests used:
[1] = qHTS assay for small molecule agonists of the p53 signaling pathway (AID 651631; calls by dose curve; also: nearly all actives have a fitted effect of over 15% in size)
Method in brief: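 Read-out is beta-lactamase FRET fluorescence measured 2 h after substrate addition at room temperature, in HCT-116 cells with a p53 response element-driven reporter exposed to compounds for 16 h at 37 °C.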

[2] = qHTS assay for small molecules that induce genotoxicity in human embryonic kidney cells expressing luciferase-tagged ATAD5 (AID 651632); also: nearly all actives have a fitted effect of over 15% in size
Method in brief: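 Reporter cells (HEK293T) express luciferase-tagged ATAD5, a protein that accumulates after DNA damage. Treat 16 hr at 37C/5% CO2, add Amplite, wait 30 min at RT, and read luminescence.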

[3] = qHTS assay for small molecule agonists of the p53 signaling pathway - cell viability (AID 651633; calls by dose curve;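 also: p53RE-bla HCT reporter cells with a stable beta-lactamase p53 reporter; series mostly up to about 83 µM; nearly all actives have a fitted effect of over 30% in size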)
Method in brief: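 p53RE-bla cells were treated with compound for 16 hours at 37 C. Cytotoxicity was then measured as CellTiter-Glo luminescence after 30 min at room temperature.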

[4] = qHTS assay for small molecules that induce genotoxicity in human embryonic kidney cells expressing luciferase-tagged ATAD5 - cell viability (AID 651634; calls by dose curve; also: nearly all actives have a fitted effect of over 25% in size)
Method in brief: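 Seeding of 2,000 HEK293T ATAD5-luciferase cells per well preceded pin-tool compound transfer. Plates sat 15.5 hr at 37C under 5% CO2, then fluorescence was read after 30 min with CellTiter-Fluor.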

[5] = qHTS assay for small molecule disruptors of the mitochondrial membrane potential - cell viability (AID 720634; calls by dose curve;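 also: human HepG2 liver cancer cells; series mostly up to about 83 µM; nearly all actives have a fitted effect of over 20% in size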)
Method in brief: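 Measuring cytotoxicity alongside mitochondrial potential, the screen quantified ATP by luminescence in HepG2 cells after 1 hr compound incubation and a 30 min room-temperature CellTiter-Glo step.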

[6] = qHTS assay for small molecule disruptors of the mitochondrial membrane potential (AID 720635)
Method in brief: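 HepG2 cells exposed to compound 1 hr at 37C, then Mito-MPS dye 30 min. Ratio read of aggregate (540/590 nm) versus monomer (490/535 nm) fluorescence.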

[7] = qHTS assay to test for compound auto fluorescence at 590 nm (red) in HepG2 cells (AID 720674)
Method in brief: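 Fluorescence at 590 nm emission following 540 nm excitation was recorded from HepG2 wells one hour after compound transfer, with DMSO-only wells as vehicle and Rose Bengal sodium equivalency as the scale.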

[8] = qHTS assay to test for compound auto fluorescence at 535 nm (green) in HepG2 cells (AID 720675)
[9] = qHTS assay to test for compound auto fluorescence at 460 nm (blue) in HEK293 cells (AID 720678)
Method in brief: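 Blue read-out at excitation 405 nm and emission 460 nm follows overnight compound exposure of HEK293 cells at 37C in 5% CO2. Activity is given as auto fluorescence equivalency to triamterene.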

[10] = qHTS assay to test for compound auto fluorescence at 590 nm (red) in HEK293 cells (AID 720679)
Method in brief: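 Red channel, Ex/Em 540/590nm; signal expressed as equivalency to Rose Bengal sodium. HEK293, 2,000 cells/well, 10% dialyzed FBS; 23 nL compound pinned after 4-5 hr attachment; overnight 37C/5% CO2 before reading.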

[11] = qHTS assay to test for compound auto fluorescence at 460 nm (blue) in HEK293 cell free culture (AID 720681)
Method in brief: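 Compounds were added to cell-free DMEM with 10% FBS and fluorescence read directly. The blue channel used 405 nm excitation and 460 nm emission, with triamterene as the reference fluorophore.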

[12] = qHTS assay to test for compound auto fluorescence at 535 nm (green) in HEK293 cell free culture (AID 720682)
Method in brief: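 Fluorescein serves as the green reference fluorophore; each compound's intrinsic emission at 535 nm (excitation 485 nm) is reported as an equivalent amount of that dye, measured in serum-containing DMEM without cells.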

[13] = qHTS assay to test for compound auto fluorescence at 590 nm (red) in HEK293 cell free culture (AID 720683)
Method in brief: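 Cell-free wells of DMEM with 10% FBS received compound, and intrinsic fluorescence was read at excitation/emission 540/590 nm. Values expressed as equivalence to Rose Bengal sodium.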

[14] = qHTS assay to test for compound auto fluorescence at 590 nm (red) in HepG2 cell free culture (AID 720684)
Method in brief: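 Compound was pinned into wells holding MEM with 10% FBS and no cells, and red fluorescence was read at Ex/Em 540/590 nm. Signal is expressed as auto fluorescence equivalency relative to Rose Bengal sodium.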

[15] = qHTS assay to test for compound auto fluorescence at 460 nm (blue) in HepG2 cell free culture (AID 720685)
Method in brief: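 Compound (23 nL) or DMSO pinned into cell-free MEM with 10% FBS; blue fluorescence read at 405/460 nm excitation/emission, expressed as auto-fluorescence equivalency to triamterene.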

[16] = qHTS assay to test for compound auto fluorescence at 535 nm (green) in HepG2 cell free culture (AID 720686)
[17] = qHTS assay to test for compound auto fluorescence at 460 nm (blue) in HepG2 cells (AID 720687)
Method in brief: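 HepG2 cells in MEM with 10% FBS, attached overnight at 37 C, were exposed to compound or DMSO for 1 hr at 37 C, 5% CO2. Blue fluorescence was read at 405/460 nm, with triamterene as reference fluorophore.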

[18] = molecular target: Glucocorticoid receptor (Homo sapiens) (UniProt P04150); test: qHTS assay to identify small molecule agonists of the glucocorticoid receptor (GR) signaling pathway (AID 720691; active = well fitted activation curve with a large enough effect in the signal ratio in the repeat runs, not every such curve was filed as active; the % refers to the signal ratio)
Method in brief: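 Reporter read-out: fluorescence intensity following 2 h room-temperature LiveBLAzer B/G FRET substrate loading. Prior step: GR-bla HeLa cells held 4 h, then treated 18 h at 37 C.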

[19] = molecular target: Glucocorticoid receptor (Homo sapiens) (UniProt P04150); test: qHTS assay to identify small molecule antagonists of the glucocorticoid receptor (GR) signaling pathway (AID 720692; active = well fitted inhibition curve with a large enough effect in the signal ratio in the repeat runs, not every such curve was filed as active; the % refers to the signal ratio)
Method in brief: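 Dexamethasone (5 nM final) stimulated a stably integrated GRE-beta-lactamase reporter in HeLa cells during 18 h co-incubation with compounds; signal was quantified as fluorescence intensity of B/G FRET substrate after 2 h.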

[20] = qHTS assay to identify small molecule antagonists of the glucocorticoid receptor (GR) signaling pathway - cell viability counter screen (AID 720693); also: nearly all actives have a fitted effect of over 55% in size
[21] = qHTS assay for identifying genotoxic compounds that show differential cytotoxicity against isogenic chicken DT40 cell lines with known DNA damage response pathways - wild type cell line (AID 743012); also: nearly all actives have a fitted effect of over 60% in size
Method in brief: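 Using parental DT40 (300 cells/well), compounds delivered in DMSO incubate 40 h at 37 C/5% CO2. CellTiter-Glo reagent then stands 30 min at room temperature, and luminescence gives cell viability.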

[22] = qHTS assay for identifying genotoxic compounds that show differential cytotoxicity against isogenic chicken DT40 cell lines with known DNA damage response pathways - Rev3 mutant cell line (AID 743014); also: nearly all actives have a fitted effect of over 55% in size
[23] = qHTS assay for identifying genotoxic compounds that show differential cytotoxicity against isogenic chicken DT40 cell lines with known DNA damage response pathways - Rad54/Ku70 mutant cell line (AID 743015); also: nearly all actives have a fitted effect of over 60% in size
[24] = qHTS assay to identify small molecule antagonists of the androgen receptor (AR) signaling pathway - cell viability counter screen (AID 743033; also: nearly all actives have a fitted effect of over 45% in size)

Measured: Potency

Chain of Glucocorticoid receptor (Homo sapiens) (P04150 whole entry, looked up): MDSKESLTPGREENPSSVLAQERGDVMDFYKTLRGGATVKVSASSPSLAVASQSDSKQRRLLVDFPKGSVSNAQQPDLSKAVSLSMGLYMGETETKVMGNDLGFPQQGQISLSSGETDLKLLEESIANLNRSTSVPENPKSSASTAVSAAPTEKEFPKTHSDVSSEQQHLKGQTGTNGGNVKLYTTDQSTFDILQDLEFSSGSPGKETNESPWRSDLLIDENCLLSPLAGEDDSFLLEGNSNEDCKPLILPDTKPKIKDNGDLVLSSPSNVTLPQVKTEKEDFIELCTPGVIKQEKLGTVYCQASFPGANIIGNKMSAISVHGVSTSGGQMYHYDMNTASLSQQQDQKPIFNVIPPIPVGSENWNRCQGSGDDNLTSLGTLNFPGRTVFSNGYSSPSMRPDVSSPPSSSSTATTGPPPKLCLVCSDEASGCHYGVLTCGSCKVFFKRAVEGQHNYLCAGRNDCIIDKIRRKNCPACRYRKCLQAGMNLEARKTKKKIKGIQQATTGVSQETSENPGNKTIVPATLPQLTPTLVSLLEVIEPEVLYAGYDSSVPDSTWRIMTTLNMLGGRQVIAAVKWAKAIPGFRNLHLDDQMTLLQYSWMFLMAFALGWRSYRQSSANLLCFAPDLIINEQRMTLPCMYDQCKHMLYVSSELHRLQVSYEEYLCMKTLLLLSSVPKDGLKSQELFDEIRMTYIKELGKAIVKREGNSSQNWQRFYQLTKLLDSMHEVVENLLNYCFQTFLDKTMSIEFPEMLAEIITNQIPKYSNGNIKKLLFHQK

NC(=O)CN1CC(O)CC1=O (centres undefined)
inactive: all assays above
